Source: PubChem (several laboratories)
Rows were chosen to be rich in hits. Some 3.9% of all compounds tested hit in one or more screens of this group.
HIF-2a block: HIF-2a inhibition | 786-0 RCC cells HIF-2a reporter, luciferase luminescence, overnight | inhibition, % at 18.8 µM | 360,000 compounds, 0.72% hits | AID 624352;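 active means inhibition of the luminescence signal of 40% or more relative to plate controls, in a single-dose primary screen at 18.75 µM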
C8 TRAIL sens: sensitizes caspase-8 expressing cells to TRAIL | NB7+C8 cells + TRAIL, ATPlite viability luminescence | inhibition (viability loss, TRAIL sensitization), % at 10 µM | 360,000 compounds, 1% hits | AID 624354;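 active means compounds causing at least 50% loss of cell viability in the single-dose screen, relative to plate controls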
TROY signal inh: blocks TROY-dependent signaling in reporter cells. Q293 LMP1-TROYcd NF-kB luciferase reporter, 4 h. 360,000 compounds, 0.98% hits. inhibition, % at 10 µM;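 active means compounds whose plate-normalised and pattern-corrected inhibition of the luciferase reporter signal at the single screening dose is 50% or more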
TWEAK Fn14 block: inhibitors of TWEAK-Fn14 interaction signaling. inhibition, % at 10 µM. 360,000 compounds, 2% hits. TWEAK-stimulated Fn14 reporter cells, luciferase luminescence, 8 h. AID 1159606; in the data active means inhibition above about 50%
aSyn 5UTR inh: MLPCN primary screen, SNCA 5' untranslated region | alpha-synuclein 5'UTR reporter, inhibitor activity | inhibition, % (tested at 7.5 µM) | 300,000 compounds, 0.82% hits | AID 1813; in the data active means inhibition above about 60%; inconclusive means no clear call, values can overlap the other calls;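 further: H4 neuroglioblastoma cells stably carrying SNCA 5'UTR luciferase fusion; 0% = DMSO wells and 100% = positive control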
HSP90 inh: HSP90 refolding inhibition in rabbit reticulocyte lysate | luciferase refolding luminescence, 3 h | inhibition, % at 5.6 µM | 290,000 compounds, 0.91% hits;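 active means inhibition above the screen-wide mean plus 3 SD, computed separately per campaign, cut at about 16% in these data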;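 further: 0% = DMSO wells and 100% = 60 µM geldanamycin wells; inhibitors lower the luminescence because luciferase stays unfolded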
HSP90 confirm: HSP90 inhibition, confirmation assay | shares compounds with HSP90 inh | rabbit reticulocyte lysate, luciferase refolding luminescence, 3 h | inhibition, % at 5.9 µM | 2,300 compounds, 64% hits; in the data active means inhibition above about 18%;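 further: 0% = vehicle wells and 100% = reference inhibitor wells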
FLuc counter: blocks native firefly luciferase in HSP90 counter-screen. shares compounds with HSP90 inh. purified native firefly luciferase, luminescence. inhibition, % at 5.9 µM. 2,300 compounds, 48% hits. AID 1847;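 active means inhibition above the mean inhibition of all tested sample wells plus 3 SD, cut at about 10% in these data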;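 further: 0% = DMSO with luciferase and 100% = wells lacking luciferase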
Target sequence (P08659 whole entry, looked up): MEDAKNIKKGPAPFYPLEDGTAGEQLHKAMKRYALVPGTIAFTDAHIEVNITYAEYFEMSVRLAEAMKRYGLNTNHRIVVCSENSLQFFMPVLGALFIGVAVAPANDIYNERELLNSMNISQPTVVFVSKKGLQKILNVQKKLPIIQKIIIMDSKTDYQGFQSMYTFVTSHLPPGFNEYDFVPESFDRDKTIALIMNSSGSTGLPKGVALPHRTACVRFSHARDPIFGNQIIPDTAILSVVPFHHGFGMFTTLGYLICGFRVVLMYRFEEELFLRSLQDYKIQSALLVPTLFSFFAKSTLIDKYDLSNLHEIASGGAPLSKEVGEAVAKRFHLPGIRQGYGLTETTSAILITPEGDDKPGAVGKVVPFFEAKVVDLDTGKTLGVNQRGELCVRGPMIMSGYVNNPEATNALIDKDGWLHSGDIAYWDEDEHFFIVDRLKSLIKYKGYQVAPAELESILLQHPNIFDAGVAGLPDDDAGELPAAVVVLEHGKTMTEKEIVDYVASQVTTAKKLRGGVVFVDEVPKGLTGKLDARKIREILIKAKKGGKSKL
Active calls of the source: *; ? = inconclusive; . = not tested or not shown.

SMILES | HIF-2a block | C8 TRAIL sens | TROY signal inh | TWEAK Fn14 block | aSyn 5UTR inh | HSP90 inh | HSP90 confirm | FLuc counter
COCCN=C1NN=C(c2cc(C)n(CC3CCCO3)c2C)CS1 (stereo not drawn) | 3.1 | -5.6 | 0.8 | 12.9 | -27.1 | 2.5 | . | .
O=C(C(=O)N1CCC(c2ccccc2)CC1)c1ccc(F)c(F)c1 | 20.1 | -7.6 | . | . | . | . | . | .
Cc1cc(C)cc(Cn2cc(CN3CC(N4CCSCC4)CS3(=O)=O)nn2)c1 (stereo not drawn) | 2.7 | -21.0 | -6.5 | 32.4 | . | . | . | .
COCCNc1nc2cc(-c3ccc(C)cc3)sc2c(=O)n1C | -281.2 | -1.9 | -36.7 | -6.1 | . | . | . | .
COc1ccc2cc3cc(C(=O)NC4CC4)sc3nc2c1 | -30.3 | 76.8* | 26.8 | 67.0* | ? | 21.1* | 47.0* | 29.2*
C=CCOc1ccccc1CNc1ccc2c(c1)OCCO2 | 13.2 | 58.7* | 85.0* | 90.7* | 46.0 | 66.6* | 73.4* | 69.5*
CN(C)c1ccc(/C=N/Nc2nc3ccccc3o2)cc1 | -71.2 | 48.1 | 53.3* | 80.9* | 67.0* | 45.3* | 63.1* | 62.0*
COc1ccc2[nH]c(-c3ccc(C)cc3)cc(=O)c2c1 | 21.6 | 84.5* | 41.6 | 74.9* | 56.0 | 25.2* | 55.8* | 32.6*
C[n+]1cccc2c(Br)ccc([O-])c21 | 14.7 | -1.4 | -7.2 | -6.3 | 6.4 | 18.6* | 2.7 | -2.4
COc1ccc(C(=O)NC2CCN(C(=S)Nc3cccc(C)c3)CC2)cc1 | 15.5 | -3.2 | 19.3 | 4.5 | -6.4 | 21.1* | 4.7 | -0.9
CCNC(=S)Nc1ccc2cn[nH]c2c1 | 5.4 | -3.7 | 15.3 | 4.8 | -21.6 | -0.8 | . | .
COc1ccc2nc(C)cc(SCC(=O)NNC(=O)COc3ccccc3)c2c1 | 18.2 | 4.7 | 8.8 | 18.9 | -7.8 | -4.7 | . | .
O=C(O)c1ccc(N/N=C/c2c(F)cccc2Cl)cc1 | 21.6 | 10.7 | 35.4 | 95.1* | -2.3 | 79.6* | 82.2* | 75.5*
Oc1ccc(/C=N/NC(=S)N/N=C/c2ccc(O)cc2)cc1 | -142.5 | 5.4 | -5.5 | 8.7 | -59.8 | 5.3 | . | .
CCN(C(=O)CSc1nc2ccccc2n1CC(C)C)c1c(N)n(Cc2ccccc2)c(=O)[nH]c1=O | 17.0 | 9.0 | -1.4 | -20.9 | . | . | . | .
O=C(/C=C/Nc1ccc(Br)cc1F)c1ccccc1 | 36.1 | 93.9* | 76.0* | 86.2* | 77.5* | 23.3* | 83.8* | 77.8*
C=CCc1cccc(C=Nc2cc(Br)ccc2O)c1O | 7.1 | 6.9 | -5.6 | 15.4 | -110.1 | 44.1* | 80.3* | -7.6
COc1ccc(OCC(=O)Nc2nccs2)cc1 | -13.8 | 48.2 | 46.0 | 80.6* | 16.5 | 31.4* | 60.0* | 39.3*
O=c1cc(-c2ccc(Cl)cc2)[nH][nH]1 | -7.5 | -4.8 | -9.8 | -0.5 | 7.2 | 29.2* | 3.6 | -11.7
COCCn1c(C)cc(C(=O)COC(=O)c2ccc(NC(=O)CC#N)cc2)c1C | -159.8 | 9.4 | 27.8 | 20.8 | -35.2 | 18.6* | 10.2 | 13.5*
Cc1ccc(Cn2cc(CN3CC(N4CCCC4)CS3(=O)=O)nn2)cc1 (stereo not drawn) | 12.6 | -8.8 | -6.2 | 15.4 | . | . | . | .
CSc1ccccc1NC(=O)COc1ccc(Cl)cc1Cl | -185.6 | -7.4 | -56.7 | 9.7 | -28.6 | 2.5 | . | .
NNC(=O)CNC(c1ccccc1)c1cc(Br)ccc1N (stereo not drawn) | 27.4 | 1.2 | -1.4 | 3.8 | 13.8 | 58.4* | -2.2 | -5.0
CCOC(=O)c1[nH]cc(-c2ccccc2)c1N1CCOCC1 | 10.4 | -4.0 | -11.9 | 8.4 | . | 18.1* | 0.3 | -1.9
NS(=O)(=O)c1cccc(NC(=O)CCN2C(=O)C3CCCCC3C2=O)c1 (stereo not drawn) | 11.4 | -4.7 | -3.8 | 5.4 | . | . | . | .
SMILES | HIF-2a block | C8 TRAIL sens | TROY signal inh | TWEAK Fn14 block | aSyn 5UTR inh | HSP90 inh | HSP90 confirm | FLuc counter
CC(=O)CC(=O)Nc1nc(C)cc(C)n1 | 13.8 | -6.6 | 12.2 | 22.2 | 7.0 | 27.1* | -1.1 | -3.5
COC(=O)[C@H](Cc1ccccc1)NC(=O)/C=C/[C@H]1O[C@@H](n2ccc(=O)[nH]c2=O)[C@H](O)[C@@H]1O | 15.8 | -7.2 | -7.7 | 2.9 | . | . | . | .
N#CCC(=O)Nc1ccc(C(=O)OCC(=O)c2ccc3c(c2)OCCO3)cc1 | -140.4 | -5.0 | 3.3 | 38.9 | -111.7 | 20.4* | 31.5* | -2.6
C=CCOC(=O)C1=C(C)NC(SCC(N)=O)=C(C#N)C1c1ccc(C)cc1 (stereo not drawn) | 16.3 | -6.6 | -12.7 | -32.4 | 8.0 | -0.7 | . | .
COCc1cccc(-c2csc(C(C)(NC(C)=O)c3ccc(OC)cc3)n2)c1 (stereo not drawn) | 3.3 | -5.2 | 4.6 | -16.2 | . | . | . | .
COc1ccc(-c2cc(=O)[nH][nH]2)cc1 | -17.7 | -5.9 | -46.1 | -5.7 | -10.6 | 33.5* | -4.2 | -11.6
COc1ccc(-c2cc(C(=O)N3CCN(Cc4ccccc4)CC3)no2)cc1OC | 12.9 | -19.7 | -8.0 | -10.6 | 7.4 | 52.3* | -1.1 | -12.8
O=C(Cn1nnc2ccccc2c1=O)N[C@@H](Cc1c[nH]c2ccccc12)C(=O)O | 17.6 | 3.7 | -15.1 | 5.0 | -25.9 | -8.9 | . | .
O=C(COc1ccc(Cl)cc1)NCc1nnc(SCC(=O)Nc2ccccc2)o1 | -79.0 | 3.2 | 0.9 | -4.2 | 9.8 | 36.8* | -1.0 | -6.2
COc1ccc(-c2cc(=O)[nH]c(=O)[nH]2)cc1 | -3.7 | -15.6 | -28.4 | 6.5 | -3.9 | 1.9 | . | .
C=CCn1c(C(C)n2c(-c3cnccn3)nc3ccccc32)nc2ccccc21 (stereo not drawn) | 6.7 | -6.3 | . | . | . | . | . | .
Cc1ccc(C(=O)Nc2ccnc(-c3cccnc3)n2)cc1 | -205.3 | -7.6 | -32.9 | -44.3 | -268.6 | 1.5 | . | .
CCCc1cc(=O)oc2cc(OCc3ccc(C(=O)O)cc3)ccc12 | -119.9 | -5.7 | -20.5 | -9.4 | -17.3 | 22.1* | 15.7 | -21.6
CCC(CC)C1C(C#N)=C(N)Oc2n[nH]c(-c3ccccc3)c21 (stereo not drawn) | 20.6 | 32.1 | 23.3 | 24.5 | -2.3 | 17.6* | -7.7 | -2.4
CCOC(=O)C1CCCN(C(=O)c2sc3nc(-c4ccc(OC)cc4)cn3c2C)C1 (stereo not drawn) | 3.2 | -5.6 | -11.5 | 8.4 | 11.3 | 46.4* | 45.4* | -7.2
